Assay results reported in PubChem BioAssay (NCI).
Compounds without any hit were thinned out: in the full panel of roughly 83,000, 20% have a hit.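 Growth was measured after 48 h exposure to one concentration of compound in 96-well plates. Values under 10 count as active.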 Calls of active or inactive are those of the source.

Assays:
Assay in all cases: NCI-60 one-dose screen, 48 h (100 = growth as untreated, 0 = no growth, -100 = all killed)
Conditions in all cases: 10 µM unless noted
[1] = test system: SR leukemia
[2] = test system: RPMI-8226 leukemia
[3] = test system: OVCAR-8 ovarian
[4] = test system: OVCAR-5 ovarian
[5] = test system: OVCAR-4 ovarian
[6] = test system: SK-OV-3 ovarian
[7] = test system: IGROV1 ovarian
[8] = test system: OVCAR-3 ovarian
[9] = test system: HS 578T breast
[10] = test system: NCI/ADR-RES ovarian
[11] = test system: T-47D breast
[12] = test system: BT-549 breast
[13] = test system: MDA-MB-435 melanoma
[14] = test system: SW-620 colon
[15] = test system: MCF7 breast
[16] = test system: HCT-116 colon
[17] = test system: HCC-2998 colon
[18] = test system: KM12 colon

Measured: growth

Nc1nc(N)c2c(n1)NC(c1ccc3c(c1)OCO3)CC(c1cccc(Nc3ccncc3)c1)=N2 (stereo unspecified)
inactive: [1] 53.1% | [2] 80.5% | [3] 83.8% | [4] 114% | [5] 98.7% | [6] 90.9% | [7] 79.7% | [8] 90.9% | [9] 81.4% | [10] 107% | [11] 88.5% | [12] 117% | [13] 50.5% | [14] 58% | [15] 63% | [16] 43.7% | [17] 88.1% | [18] 80%

Oc1cccc2c1NCCC2
inactive: [1] 27.2% | [2] 14.9% | [3] 19.9% | [4] 44.7% | [5] 17.9% | [6] 20.4% | [7] 18.3% | [9] 24.3% | [10] 23.7% | [11] 22.1% | [12] 39.1% | [13] 15.4% | [14] 19.9% | [15] 13.1% | [17] 32.8% | [18] 20.7%
active: [8] 4.94% | [16] 8.94%

Fc1ccc(/C=C/c2cc(/C=C/c3ccc(F)cc3)n(-c3cc(F)cc(F)c3)n2)cc1
inactive: [1] 87.5% | [2] 73.8% | [3] 112% | [4] 95.2% | [5] 107% | [6] 97.4% | [7] 90.3% | [8] 108% | [9] 114% | [10] 101% | [11] 80.2% | [12] 97.6% | [13] 103% | [14] 104% | [15] 89% | [16] 84.5% | [17] 93.4% | [18] 105%

CC1=NN(c2cccc(Cl)c2)C(=O)/C1=C\C=C\c1ccccc1
active: [3] 0.373% | [5] -10.4% | [10] -17.5% | [14] 1.26% | [16] -89.2%
inactive: [1] 10.6% | [2] 15.4% | [4] 144% | [6] 39.4% | [7] 45.5% | [8] 104% | [9] 133% | [11] 36.7% | [12] 78.4% | [13] 13.6% | [15] 10.9% | [17] 30.9% | [18] 16.1%

CCN1C(=O)N(CC)C2C1NC(=S)N2/N=C/C=C/c1cccs1 (stereo unspecified)
active: [8] 2.01% | [10] 4.47% | [13] -26.9%
inactive: [1] 17.8% | [2] 25.4% | [3] 17.2% | [4] 33% | [5] 57.3% | [6] 43.7% | [7] 24.5% | [9] 16.5% | [11] 66.4% | [12] 24.1% | [14] 25.5% | [15] 18.3% | [16] 15.1% | [17] 16.4% | [18] 18.5%

N#CSCc1cc(Cl)c(CSC#N)cc1Cl
inactive: [1] 10.8% | [2] 48.6% | [3] 94.9% | [4] 82.9% | [5] 80.5% | [6] 101% | [7] 84.7% | [8] 71.3% | [9] 82.3% | [10] 84.5% | [11] 90% | [12] 39.7% | [13] 34.9% | [14] 20.6% | [15] 24.5% | [16] 34.7% | [17] 97% | [18] 85.5%

COc1ccc(/C(C)=C(\c2ccc(Cl)cc2)c2ccc(OCCCN(C)C)cc2)cc1
active: [1] 0.701%
inactive: [2] 25.6% | [3] 85% | [4] 83.4% | [5] 90.4% | [6] 111% | [7] 81.3% | [8] 89% | [9] 71.5% | [10] 86.5% | [11] 58.1% | [12] 82.3% | [13] 39% | [14] 46.3% | [15] 36.9% | [16] 37.4% | [17] 100% | [18] 56.5%

C/C(=C(\c1ccc(OCCCN(C)C)cc1)c1ccc(OC(=O)Cc2ccccc2)cc1)c1ccc(Cl)cc1
inactive: [2] 27.1% | [3] 89.2% | [4] 89.3% | [5] 69.8% | [6] 73.3% | [7] 88.4% | [8] 70.4% | [9] 66.4% | [10] 85.1% | [11] 51.2% | [12] 83.9% | [13] 57.7% | [14] 84.6% | [15] 23.5% | [16] 58.3% | [17] 73.6% | [18] 67.4%
active: [1] -34.9%

CCN1C(=O)N(CC)C2C1NN=c1s/c(=C\c3ccccc3)c(=O)n12 (stereo unspecified)
active: [3] -9.95% | [8] -7.69% | [10] 2.31% | [13] -24.8% | [16] 9.74%
inactive: [1] 14.8% | [2] 11.6% | [4] 30.2% | [5] 48.1% | [6] 33.5% | [7] 19.8% | [9] 16.8% | [11] 70.8% | [12] 13.2% | [14] 18.8% | [15] 16.2% | [17] 16.2% | [18] 12.2%

CCOC(=O)c1c(Nc2nc3ccccc3s2)sc2c1CCC(=O)C2
active: [1] 0.365% | [5] 8.06%
inactive: [2] 12.7% | [3] 27.2% | [4] 86.7% | [6] 99.5% | [7] 44.7% | [8] 49.7% | [9] 41.1% | [10] 87.3% | [11] 37% | [12] 13.5% | [13] 82.6% | [14] 19.4% | [15] 39.3% | [16] 11.4% | [17] 104% | [18] 47.7%

CN(CCNc1ccc(C(=N)N)cc1)c1ccc(C(=N)N)cc1
inactive: [1] 66.7% | [2] 72.2% | [3] 80.8% | [4] 92% | [5] 96.2% | [6] 119% | [7] 36.7% | [8] 91.4% | [9] 101% | [10] 97.1% | [11] 126% | [12] 102% | [13] 92.6% | [14] 98.6% | [15] 116% | [16] 101% | [17] 99.6% | [18] 86.2%

Clc1ccc(C2=Nn3c(nnc3-c3cc(Cl)cc(Cl)c3Cl)SC2)cc1
inactive: [2] 42.8% | [3] 71.8% | [4] 19.3% | [5] 74.9% | [6] 50.4% | [7] 22.7% | [9] 20.9% | [11] 63.2% | [12] 31.4% | [14] 19.1% | [16] 13.7% | [18] 23.5%
active: [1] 2.55% | [8] 8.59% | [10] 5.52% | [13] -15.6% | [15] 7.6% | [17] -8.03%

Cc1cc2nc(C(Cl)Cl)nc(-c3ccccc3)n2n1
inactive: [1] 20.6% | [2] 63% | [3] 49.6% | [4] 78.8% | [5] 33.2% | [6] 60.6% | [7] 71.4% | [8] 36.9% | [9] 52.6% | [10] 48.6% | [11] 61.7% | [12] 86.8% | [13] 68.9% | [14] 29.6% | [15] 41.5% | [16] 41.1% | [17] 28.5% | [18] 18.2%

O=C(O)/C=C\C(=O)Nc1ccc2c(c1)Cc1cc(F)ccc1-2
inactive: [1] 106% | [2] 97.6% | [3] 105% | [4] 107% | [5] 100% | [6] 94.2% | [7] 95.5% | [8] 106% | [9] 126% | [10] 102% | [11] 84.6% | [12] 111% | [13] 102% | [14] 110% | [15] 93.3% | [16] 92.1% | [17] 97.6% | [18] 101%

O=C1CCC(C(=O)N/N=C/c2ccc([N+](=O)[O-])cc2)N1 (stereo unspecified)
inactive: [1] 113% | [2] 100% | [3] 101% | [4] 105% | [5] 104% | [6] 105% | [7] 100% | [8] 105% | [9] 98.8% | [10] 103% | [11] 99.2% | [12] 106% | [13] 102% | [14] 105% | [15] 94.8% | [16] 105% | [17] 95.3% | [18] 105%

O=C1c2c(c3c4cc(F)ccc4oc3c3[nH]c4ccccc4c23)C(=O)N1O
inactive: [2] 26.2% | [3] 50.8% | [4] 100% | [5] 61.4% | [6] 55.7% | [7] 25.6% | [8] 25.5% | [9] 65.2% | [10] 45.6% | [12] 44.8% | [13] 48.9% | [14] 31.6% | [15] 17.3% | [16] 23.4% | [17] 70.3% | [18] 39.5%
active: [1] 9.66% | [11] 5.76%

COc1cc2c(c(OC)c1OC)CCC(c1cccc(C(=O)Nc3ccccc3Br)c1)O2 (stereo unspecified)
inactive: [1] 75.6% | [2] 83% | [3] 80.1% | [4] 90.6% | [5] 85.3% | [6] 81% | [7] 89.2% | [8] 100% | [9] 86.2% | [10] 99.2% | [11] 68.6% | [12] 69.6% | [13] 94% | [14] 99.6% | [15] 91.8% | [16] 74.7% | [17] 90% | [18] 101%
